Screens: PubChem BioAssay, National Center for Advancing Translational Sciences (NCATS)
Only a selection was taken, and hits are over-represented in it overall.
Pf Dd2 growth – Plasmodium falciparum Dd2 growth inhibition; Potency, µM (top dose mostly 28.9 µM), for inactives: at the highest dose activity, negative = inhibition, hits mostly inhibitors; AID 1347417; 4.3% of 120,000 active; P. falciparum Dd2 growth, SYBR Green, 72 h; active = well fitted inhibition curve with a large enough effect;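 note: plate controls were DMSO vehicle for no effect and reference drug for full effect; nearly all actives have a fitted effect of over 65% in size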
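Readout: SYBR Green fluorescence, 485 nm excitation, 535 nm emission, after ~16 h lysis at 37C. Before that, Dd2-infected red cells (2.5% hematocrit) grew 72 h with compound, 29 uM top final concentration.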
Active calls of the source: *; i = inactive; [ ] = another dose, or the depositor's remark. Potency is the fitted concentration of half-maximal effect.

SMILES | Pf Dd2 growth
COc1cccc(CN2CCCCCCNC(=O)CC2c2ccccc2)c1OC (centres undefined) | 7.9µM*
Cn1cccc1C(=O)N1CC(c2nc(CCOCC3CCCC3)no2)C1 | -18%
O=C(Nc1ccc2ncnc(N3CCCC3)c2c1)c1cccc(Br)c1 | -20%
Cc1ccc(NC(=O)N[C@H](Cc2ccccc2)C(=O)N2CCOCCNC(=O)CC2)cc1C | i
CC(C)CC(=O)Nc1c(C(=O)N2CCN(c3ccccc3F)CC2)oc2ccccc12 | 7.1µM*
C#CCNC(=O)c1nc(C(C)(C)C)c2ccccn12 | -2%[44.1 µM]
O=C(c1cccc(Cl)c1)N1CCC(n2c(=O)[nH]c3ccccc32)CC1 | 1%
Cn1cc(C(=O)NCCc2ccccc2)c(=O)c2cc(S(=O)(=O)N3CCCCCC3)ccc21 | 13µM*
Cc1ccc(C)c(N2CCN(C(=O)C(CC(C)C)NS(=O)(=O)c3ccc4nc(C)sc4c3)CC2)c1 (centres undefined) | 7.9µM*
Cc1nc(-c2ccc(OC3CCN(C(=O)NC4CCCCC4)C3)cc2)no1 (centres undefined) | 18%[5.79 µM]
CC(C)Cc1nc(CN2C[C@@H]3CC[C@H](C2)N(Cc2ccccc2)C3)no1 | 10µM*
COc1ccc(-c2noc(-c3cccn3CC(=O)N3CCN(c4ccccc4OC)CC3)n2)cc1F | -23%
Cc1ccc(S(=O)(=O)N2CCCC(Cn3cnc4cccnc43)C2)cc1C (centres undefined) | -4%
COc1cc(Br)c(/C=C(\C#N)c2nc3ccccc3[nH]2)cc1OC | -12%
CN(Cc1ccccc1C(F)(F)F)C(=O)C1CC1 | 7%[44.1 µM]
Cc1ccc(C2=Nc3ccccc3N(CC(=O)NCc3ccc(F)cc3)C(=O)C2)cc1C | -17%
CN(Cc1cccc(C(F)(F)F)c1)C(=O)c1ccc(F)cc1 | 11µM*
COc1ccc(N2CCN(CCCNC(=O)c3cc(Nc4ccc(OC)cc4OC)nc4ccccc34)CC2)cc1 | -12%
CC(C)N[C@@H]1CC[C@@H]1NC(=O)c1ccccc1OC(F)(F)C(F)F | 7.9µM*
CC(C)c1noc(-c2cn(C3CCN(C(=O)c4cc5ccccc5[nH]4)C3)nn2)n1 (centres undefined) | i
O=C1NCc2ccccc2CC12CCN(Cc1ccc([N+](=O)[O-])cc1)C2 (centres undefined) | -1%
CCNC(=O)[C@@H]1C[C@@H](NC(=O)Cn2nc(C)cc2N)CN1C1CCOCC1 | 1%
COc1cccc(C(=O)NCCC2CCN(C(=O)Nc3ccc(C)c(F)c3)CC2)c1 | -29%
O=C(O)c1cccc(-c2cccc(C(F)(F)F)c2)c1 | 5%[44.1 µM]
CCNc1ncnc2sc3c(c12)CCN(C(=O)COC)C3 | -9%
SMILES | Pf Dd2 growth
COc1ccc(-c2cc(N3CCC(NC(=O)c4cccc(OC(F)(F)F)c4)C3)n[nH]2)cc1 (centres undefined) | -8%
FC(F)(F)c1cccc(C2=NOC3(CCN(Cc4ccccc4)CC3)C2)c1 | -28%
COc1cccc(CN2CC[C@H]3COC(=O)N3c3ccc(OC)cc3C2)c1 | 11%[44.1 µM]
O=C(C1CCN(S(=O)(=O)c2cccc3nonc23)CC1)N1CCN(c2ccccc2)CC1 | i
Cc1ccc(-c2cnc([C@@H]3COCCN3C3CCOCC3)[nH]2)cc1 | -18%[44.1 µM]
O=C(NCCCc1ccccc1F)[C@@]12CNC[C@@H]1CN(Cc1ccccc1)C2 | 7.9µM*
CCN(C(=O)C1CCC(=O)N(CCc2ccc(Cl)cc2)C1)C(C)C (centres undefined) | 2%
CN1CCN([C@H]2CCN(Cc3cccs3)C[C@H]2CCC(=O)O)CC1 | 5%
COc1cc(C(=O)Nc2ccc(Cl)c(-c3nc4ncccc4o3)c2)cc(OC)c1OC | -5%
CC(C)NC(=O)c1ccccc1OCC1CCCN(C(=O)C2CCOCC2)C1 (centres undefined) | -12%
CCCN1CCN(CCCNC(=O)c2cc3c(s2)-c2ccccc2OC3)CC1 | i
COc1ccc(-c2cc(N3CCC(NC(=O)c4ccc(F)c(Cl)c4)C3)n[nH]2)cc1 (centres undefined) | -2%
Cc1noc(C)c1[S+](=O)([O-])N1CCC2(CC1)C(=O)NN=C2c1ccccn1 | i
O=C(O)C1(Oc2ccc3ccccc3c2)CCN(c2ncnc3nc[nH]c23)CC1 | -12%
Cn1c(=O)c2c(-c3ccccc3)n(CCCO)cc2n(C)c1=O | 3%
COc1ccccc1CNC(=O)c1ccc2c(c1)N(Cc1cccc(C)c1)C(=O)c1ccccc1S2(=O)=O | -9%
O=C1NC(=NC2CCCCC2)C2(CCN(CC3CC3)CC2)N1c1cccnc1 | 18%
CN1C[C@H](O)C[C@H]1c1nnc2n1CCN(C(=O)CN1CCCCCC1)CC2 | 19%
Cc1ccc(-c2[nH]c3ccccc3c2SCCNC(=O)c2ccc(S(=O)(=O)N3CCOCC3)cc2)cc1 | 10µM*
COc1ccc(CCNC(=O)C2CCN(c3cn[nH]c(=O)c3)C2)cc1OC (centres undefined) | -7%
COc1ccc(CN2Cc3cc(NC(=O)c4ccc5c(c4)OCO5)ccc3OC(C)C2=O)cc1 (centres undefined) | -7%
CNC(=O)[C@@H]1CN(C(=O)c2ccncn2)C[C@H]1c1n[nH]c(C)n1 | i
O=C(NC1CCN(c2cc(-c3cccs3)[nH]n2)CC1)c1cccc(Cl)c1 | i
OC(CNc1nccc(-c2cccnc2)n1)COc1ccc(Cl)cc1 (centres undefined) | 14µM*
COc1ccc2[nH]c3c(c2c1)CCNC31CCN(C(=O)c2cn(C)cn2)CC1 | i
SMILES | Pf Dd2 growth
O=c1n(-c2ccncc2)nc2n1CCN(Cc1ccccc1)C2 | -3%[44.1 µM]
COc1cc(F)ccc1-c1cn(C)c(=O)n2cc(COc3ccc(C(=O)O)cc3)nc12 | -7%[44.1 µM]
COc1cccc(N2CCN(C(=O)c3cnn(-c4ccc(C)cc4C)c3C3CCN(C(=O)OC(C)(C)C)CC3)CC2)c1 | 6.3µM*
Cc1ccsc1[C@@H]1CCN(C(=O)c2ccccc2-c2ncc[nH]2)C[C@H]1O | -14%
COc1ccc(OCCn2cc(C(=O)c3ccco3)c3ccccc32)cc1 | 1µM*
CCS(=O)(=O)Nc1ccc(C(=O)N2CC[C@](C)(O)[C@@H](O)C2)cc1 | -19%
Fc1ccccc1N1CCN(Cc2nnc(-c3ccc4c(c3)OCO4)o2)CC1 | 46%[0.594 µM]
COc1ccc(OC)c(C2NC(=O)NC(C)=C2C(=O)Nc2cc(C)cc(C)c2)c1 (centres undefined) | 8%
CN1C(=O)C2(CCN(C(=O)c3ccc(Cl)cc3)C2)c2ccccc21 (centres undefined) | -21%
COc1ccc(C2C=C(c3ccccc3)Nc3nc(NC(=O)c4cccc([N+](=O)[O-])c4)nn32)cc1 (centres undefined) | 8.9µM*
O=C(c1cccs1)N1CCC2(CC1)CC(Cc1ccc(F)cc1)CCO2 (centres undefined) | -1%
COc1ccc(CN2C(=O)[C@@H]3C[C@@H](O)CN3C3(CN(Cc4cnc5ccccc5c4)C3)C2=O)cc1 | 7.1µM*
COc1ccc(C(=O)N2CCN(c3cc(-c4ccccc4)[nH]n3)CC2)c(OC)c1 | -13%
CC(C)OCCCN1C(=O)c2[nH]nc(-c3ccccc3O)c2C1c1ccccc1F (centres undefined) | 11µM*
CC(=O)Nc1cccc(-c2cnc3n[nH]c(-c4ccc(F)cc4C)c3n2)c1 | -12%[44.1 µM]
Cc1cc(C)cc(NC(=O)c2cc(S(=O)(=O)N3CCCCC3)c[nH]2)c1 | 28%
Cc1ccc(C)c(N2CCN(C(=O)c3ccc4[nH]c(C)c(C)c4c3)CC2)c1 | -8%
